# Laboratory results as given in the supplement of paper PMC8728848.
# Only a selection was taken, and the strongest signals are over-represented in it overall.
# B1: TAL6-6LysM (Trichoderma atroviride) (protein)
# chain: AASKLGVPQPAQRDQVNCQLYAVQPNDNCIDISSKNNITYAQLLSWNPSLSSTCSNLASLNSSSICVSNPKGTFSISSNTVGATDIATTTAPVPSPTLDQTTSRCAKYYQVSDGDDCSHLTAQFAITLKDFIFLNSEVWQNCTNLELGYYYCVEPVGYISTYPGYLPTATTKPFNQTSATSLPYDGDPWARFSSNSSVIPIANGTRVDCYSYVYVKNLTENLFADCWNMASMYEITREELVLWNPSLGNDGSSGSNLSGAEASQVASSIAIPTTAPSSITTNLYTYPCTVAANISYCVALVSSTGALPTNTAPPGPHASGEISNCTAWFAPEAYDTCKSILDIFEMSFANFYKMNPSVGPDCSGLAVGTNYCVSTYPNGEDPNDDWDGDDSIPSISPTGIITPTPTQSGMVSNCNKFYDVHSNDGCSAIASSQHVDLSSLYKWNPAIKTDCSGLQASVYVCIGILTTSMSTTSKLPTTTSKPSTTSKPPTGITTPTPTQSGMVKNCNKFYDVHSGDGCSAIASSQKVNLSSFYLWNPAVKTDCSGLQASVFVCIGTLTTSMSTTTSKLPTTTSKPSTTSKPPTGIITPTPTQNGMVKNCNKFYDVHSGDGCSAIASSQKVNLSSFYLWNPAVKTDCSGLQASVFVCVGTATTTTAAGITTPTPTQSGMVSGCNKFYDVHAGDGCSAIASSQKIALSSLYKWNPAVKTDCSGLQASVYICIGVGNAAAARVTGAAASFLEQKLISEEDLNSAVDHHHHHH
# Legend:
# Assay in all cases: glycan array binding signal (z-score within array); higher = stronger binding
# Conditions in all cases: glycan notation: IUPAC condensed, linker removed
# [1] = target: Fuc(a1-2)Gal(b1-3)GlcNAc(b1-3)Gal(b1-4)Glc
# Procedure, shortened: (§1)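 The binding signal is a Z-score computed within each array. Data were drawn from 3228 arrays in the Consortium for Functional Glycomics database, restricted to those with a known protein sequence. Scores were averaged over arrays of the same protein sequence at different concentrations or buffers, and over linkers, and negative values can be taken as non-binding.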
# [2] = target: Fuc(a1-2)Gal(b1-3)GlcNAc6S
# Procedure, shortened: as §1
# [3] = target: Fuc(a1-2)Gal(b1-3)[Fuc(a1-4)]GlcNAc(b1-2)Man(a1-3)[Fuc(a1-2)Gal(b1-3)[Fuc(a1-4)]GlcNAc(b1-2)Man(a1-6)]Man(b1-4)GlcNAc(b1-4)[Fuc(a1-6)]GlcNAc(b1-4)[Fuc(a1-6)]GlcNAc
# Procedure, shortened: as §1
# [4] = target: Fuc(a1-2)Gal(b1-4)GlcNAc(b1-2)Man
# Procedure, shortened: as §1
# [5] = target: Fuc(a1-2)Gal(b1-4)GlcNAc(b1-3)[Fuc(a1-2)Gal(b1-4)GlcNAc(b1-6)]GalNAc
# Procedure, shortened: as §1
# [6] = target: Fuc(a1-2)Gal(b1-4)GlcNAc(b1-6)GalNAc
# Procedure, shortened: as §1
# [7] = target: Fuc(a1-2)Gal(b1-4)[Fuc(a1-3)]GlcNAc(b1-3)Gal(b1-4)[Fuc(a1-3)]GlcNAc(b1-3)Gal(b1-4)[Fuc(a1-3)]GlcNAc
# Procedure, shortened: as §1
# Fuc(a1-2)Gal6S(b1-4)Glc = target: Fuc(a1-2)Gal6S(b1-4)Glc
# Procedure, shortened: as §1
# [8] = target: Fuc(a1-2)[Gal(a1-3)]Gal(b1-4)GlcNAc(b1-3)[Fuc(a1-2)[Gal(a1-3)]Gal(b1-4)GlcNAc(b1-6)]GalNAc
# Procedure, shortened: as §1
# [9] = target: Fuc(a1-2)[Gal(a1-3)]Gal(b1-4)[Fuc(a1-3)]GlcNAc(b1-3)GalNAc
# Procedure, shortened: as §1
# [10] = target: Fuc(a1-2)[GalNAc(a1-3)]Gal
# Procedure, shortened: as §1
# [11] = target: Fuc(a1-2)[GalNAc(a1-3)]Gal(b1-3)GlcNAc(b1-3)GalNAc
# Procedure, shortened: as §1
# [12] = target: Fuc(a1-2)[GalNAc(a1-3)]Gal(b1-4)[Fuc(a1-3)]GlcNAc(b1-3)GalNAc
# Procedure, shortened: as §1
# [13] = target: Fuc(a1-3)[GalNAc(b1-4)]GlcNAc
# Procedure, shortened: as §1
# [14] = target: Gal(a1-3)Gal(b1-4)GlcNAc(b1-2)Man
# Procedure, shortened: as §1
# [15] = target: Gal(a1-3)Gal(b1-4)GlcNAc(b1-2)Man(a1-3)[Gal(a1-3)Gal(b1-4)GlcNAc(b1-2)Man(a1-6)]Man(b1-4)GlcNAc(b1-4)GlcNAc
# Procedure, shortened: as §1
# Gal(a1-4)Gal(b1-4)Glc = target: Gal(a1-4)Gal(b1-4)Glc
# Procedure, shortened: as §1
# Gal(b1-3)Gal = target: Gal(b1-3)Gal
# Procedure, shortened: as §1
# [16] = target: Gal(b1-3)GalNAc(b1-4)Gal(b1-4)Glc
# Procedure, shortened: as §1
# Gal(b1-3)GlcNAc(b1-2)Man = target: Gal(b1-3)GlcNAc(b1-2)Man
# Procedure, shortened: as §1
# [17] = target: Gal(b1-3)GlcNAc(b1-3)GalNAc
# Procedure, shortened: as §1
# [18] = target: Gal(b1-3)[Fuc(a1-4)]GlcNAc(b1-6)GalNAc
# Procedure, shortened: as §1
# Gal(b1-4)Gal = target: Gal(b1-4)Gal
# Procedure, shortened: as §1
# [19] = target: Gal(b1-4)GlcNAc(b1-2)Man(a1-6)[Man(a1-3)]Man(b1-4)GlcNAc(b1-4)GlcNAc
# Procedure, shortened: as §1
# [20] = target: Gal(b1-4)GlcNAc(b1-3)Gal(b1-3)GalNAc
# Procedure, shortened: as §1
# [21] = target: Gal3S(b1-4)[Fuc(a1-3)]Glc6S
# Procedure, shortened: as §1
# Gal3S6S(b1-4)GlcNAc = target: Gal3S6S(b1-4)GlcNAc
# Procedure, shortened: as §1
# Gal3S6S(b1-4)GlcNAc6S = target: Gal3S6S(b1-4)GlcNAc6S
# Procedure, shortened: as §1
# Gal6S(b1-4)GlcNAc6S = target: Gal6S(b1-4)GlcNAc6S
# Procedure, shortened: as §1
# GalNAc(a1-3)Gal = target: GalNAc(a1-3)Gal
# Procedure, shortened: as §1
binder,measurement,setting,value
B1,glycan array binding signal (z-score),[1],-0.234
same,glycan array binding signal (z-score),[2],0.906
same,glycan array binding signal (z-score),[3],0.449
same,glycan array binding signal (z-score),[4],-0.377
same,glycan array binding signal (z-score),[5],-0.205
same,glycan array binding signal (z-score),[6],3.12
same,glycan array binding signal (z-score),[7],2.68
same,glycan array binding signal (z-score),Fuc(a1-2)Gal6S(b1-4)Glc,-0.385
same,glycan array binding signal (z-score),[8],-0.724
same,glycan array binding signal (z-score),[9],0.955
same,glycan array binding signal (z-score),[10],-0.757
same,glycan array binding signal (z-score),[11],0.204
same,glycan array binding signal (z-score),[12],-0.108
same,glycan array binding signal (z-score),[13],2.99
same,glycan array binding signal (z-score),[14],0.538
same,glycan array binding signal (z-score),[15],0.08
same,glycan array binding signal (z-score),Gal(a1-4)Gal(b1-4)Glc,2.69
same,glycan array binding signal (z-score),Gal(b1-3)Gal,-0.192
same,glycan array binding signal (z-score),[16],-0.503
same,glycan array binding signal (z-score),Gal(b1-3)GlcNAc(b1-2)Man,3.66
same,glycan array binding signal (z-score),[17],-0.729
same,glycan array binding signal (z-score),[18],1.02
same,glycan array binding signal (z-score),Gal(b1-4)Gal,-0.397
same,glycan array binding signal (z-score),[19],0.445
same,glycan array binding signal (z-score),[20],-0.573
same,glycan array binding signal (z-score),[21],2.96
same,glycan array binding signal (z-score),Gal3S6S(b1-4)GlcNAc,2.51
same,glycan array binding signal (z-score),Gal3S6S(b1-4)GlcNAc6S,3
same,glycan array binding signal (z-score),Gal6S(b1-4)GlcNAc6S,-0.018
same,glycan array binding signal (z-score),GalNAc(a1-3)Gal,2.44
